Results taken from PubChem BioAssay AID720518 (National Center for Advancing Translational Sciences (NCATS), 2013).
Inconclusive results are not listed. Entries that show only a call come without a potency. Activity calls are given as the source filed them. The call rests on the fitted dose curve.

Test: qHTS for Inhibitors of Cell Surface uPA Generation: Wild-type Protective Antigen (WT-PrAg) Counterscreen for Cherry-picked Compounds
Details: cells, WT protective antigen toxicity counterscreen; series mostly up to 115 µM

**Q.** Which Potency does the source give for `O=c1[nH]c2c(s1)C(c1ccc(O)cc1)C1C3CCC(C3)C1S2` (stereo not given) here?
**A.** inactive

**Q.** For `Cc1cc(C)c(S(=O)(=O)N2CCCOC2CNC(=O)C(=O)NCc2cccs2)c(C)c1` (stereo not given), which Potency is on record?
**A.** inactive

**Q.** With `Cc1ccc(NC(=S)N2CCN(Cc3ccc4c(c3)OCO4)CC2)c(C)c1` as the compound, how does the Potency read?
**A.** inactive

**Q.** Which Potency does the source give for `CC(=O)NCCc1cnc[nH]1` here?
**A.** inactive

**Q.** With `Cc1ccc([C@H]2C(C(=O)O)=CC[C@@H](c3cccc(C)c3)N2S(=O)(=O)c2ccc(C)cc2)cc1` as the compound, how does the Potency read?
**A.** inactive

**Q.** Which Potency does the source give for `COc1cccc(NC(=O)CSc2nc3ncc(Br)cc3[nH]2)c1` here?
**A.** inactive

**Q.** For `O=C1N[C@@H](Cc2c[nH]c3ccccc23)C(=O)N[C@H]1Cc1ccccc1`, which Potency is on record?
**A.** inactive

**Q.** For `COc1ccc(NS(=O)(=O)c2cc3c(cc2C)NC(=O)CO3)c(OC)c1`, which Potency is on record?
**A.** inactive

**Q.** With `COc1ccccc1CN1CC(C(=O)NCc2cccc(C)n2)CCC1=O` (stereo not given) as the compound, how does the Potency read?
**A.** inactive

**Q.** Which Potency does the source give for `CCc1ccccc1N(CC(=O)N1CCCC1)S(C)(=O)=O` here?
**A.** inactive

**Q.** For `CC(=O)c1ccc2c(c1)c1ccccc1n2CC(C)C`, which Potency is on record?
**A.** inactive

**Q.** Which Potency does the source give for `Cc1ccc2nc(Nc3ccc(Cl)cc3)c3nncn3c2c1` here?
**A.** inactive

**Q.** For `O=C(C1CCCCN1S(=O)(=O)c1ccc(F)cc1)N1CCN(c2ccccc2F)CC1` (stereo not given), which Potency is on record?
**A.** inactive

**Q.** For `CCCCNC(=O)c1cc2c(-c3ccc(Cl)cc3)nn(C)c2s1`, which Potency is on record?
**A.** inactive

**Q.** For `C=C1C(=O)[C@@]23[C@H](O)C[C@@H]4C(C)(C)CC[C@H](O)[C@]4(C)[C@@H]2C[C@H](O)[C@@H]1[C@H]3O`, which Potency is on record?
**A.** inactive

**Q.** Which Potency does the source give for `COc1ccccc1N1CCN(Cc2ccc(SC)cc2)CC1` here?
**A.** inactive

**Q.** For `C=CCn1c(=O)c(C(=O)NCCc2ccc(Cl)cc2)c(O)c2cc(OC)c(OC)cc21`, which Potency is on record?
**A.** inactive

**Q.** With `CN1CCN(C2=Nc3ccccc3Oc3ccc(Cl)cc32)CC1` as the compound, how does the Potency read?
**A.** inactive

**Q.** For `Cc1ccc(-n2c(O)c(C=NCCN3CCNCC3)c(=O)[nH]c2=S)cc1`, which Potency is on record?
**A.** inactive

**Q.** For `CCN1CCN(Cc2ccc(NC(=O)c3cc(NC(=O)c4cncc(-c5cccs5)c4)cc(OC)c3)cc2C(F)(F)F)CC1`, which Potency is on record?
**A.** inactive

**Q.** With `CC(=O)c1ccc(OCCCCOc2ccc(C(C)=O)cc2)cc1` as the compound, how does the Potency read?
**A.** inactive

**Q.** Which Potency does the source give for `CCn1nc(NS(=O)(=O)c2ccccc2)c2cc3cc(C)ccc3nc21` here?
**A.** inactive

**Q.** Which Potency does the source give for `NC(=O)c1cc2ccncc2c2ccccc12` here?
**A.** inactive

**Q.** Which Potency does the source give for `O=C(NNC(=O)c1ccc2ccccc2c1)Nc1ccc(F)cc1` here?
**A.** inactive

**Q.** Which Potency does the source give for `CC(C)N1CCc2c(sc(NC(=O)Cc3ccccc3)c2C(N)=O)C1` here?
**A.** inactive

**Q.** Which Potency does the source give for `Cc1ccc(C(=O)NC(=S)Nc2ccc3[nH]c(=O)[nH]c3c2)c(C)c1` here?
**A.** inactive

**Q.** With `CCOC(=O)C1=C(C)N(Cc2ccccc2)C(=O)NC1c1ccc(OC)cc1` (stereo not given) as the compound, how does the Potency read?
**A.** inactive

**Q.** For `CC1CCCC(NC(=O)CNC(=S)N(Cc2ccccc2)Cc2cccs2)C1C` (stereo not given), which Potency is on record?
**A.** inactive

**Q.** Which Potency does the source give for `O=C(Nc1c(C(=O)O)oc2ccc(Br)cc12)c1ccccc1` here?
**A.** inactive

**Q.** Which Potency does the source give for `CCSC1=NCCN1S(=O)(=O)c1ccc(Cl)cc1` here?
**A.** inactive

**Q.** For `COc1cc(C(C)=O)ccc1OCc1cn(CC(=O)c2ccc(O)cc2)nn1`, which Potency is on record?
**A.** inactive

**Q.** With `O=C(c1ccc(NC(=S)NCc2ccc(Cl)cc2)cc1)N1CCCCC1` as the compound, how does the Potency read?
**A.** inactive

**Q.** With `CC(NC(=O)C1CCC(C(=O)NC(C)c2ccccc2)CC1)c1ccccc1` (stereo not given) as the compound, how does the Potency read?
**A.** inactive

**Q.** For `NC(=O)CC(NC(=O)Cc1cccc2ccccc12)c1ccc(N2CCN(c3ccccc3)CC2)c([N+](=O)[O-])c1` (stereo not given), which Potency is on record?
**A.** inactive

**Q.** For `Nc1ccc(S(=O)(=O)c2ccccc2)nc1`, which Potency is on record?
**A.** inactive

**Q.** With `O=C(CC1(O)C(=O)Nc2ccccc21)c1cccc(Br)c1` (stereo not given) as the compound, how does the Potency read?
**A.** inactive

**Q.** With `COc1ccc2nc(SC(C)C(=O)NC3(C#N)CCCCC3)[nH]c2c1` (stereo not given) as the compound, how does the Potency read?
**A.** inactive

**Q.** With `COc1ccccc1NC(=O)Cn1ncc2c1-c1ccccc1OC2` as the compound, how does the Potency read?
**A.** inactive

**Q.** With `CC1CCCN(C(=O)c2ccc(CNc3c(N4CCCCC4)c(=O)c3=O)cc2)C1` (stereo not given) as the compound, how does the Potency read?
**A.** inactive

**Q.** Which Potency does the source give for `CCCCn1c(-c2cccnc2)nc2cc3[nH]c(=O)c(C(C)C)nc3cc21` here?
**A.** inactive
